Among all 74,000 compounds or so, about 1,100 (1.5%) were called active. Where a call stands in place of a potency, no number is given. Roughly 5% stayed inconclusive and do not appear here. The call rests on the fitted dose curve; in most records, active means well fitted inhibition curve with a large enough effect; inconclusive means small, poorly fitted or top-dose-only effect; inactive means no such curve, though single readings can be large or run the other way. This excerpt belongs to a sample that is enriched for actives.
Potency means the concentration at half of the fitted maximal effect.

Polyunsaturated fatty acid lipoxygenase ALOX15 (Homo sapiens), sequence (P16050 whole entry, looked up): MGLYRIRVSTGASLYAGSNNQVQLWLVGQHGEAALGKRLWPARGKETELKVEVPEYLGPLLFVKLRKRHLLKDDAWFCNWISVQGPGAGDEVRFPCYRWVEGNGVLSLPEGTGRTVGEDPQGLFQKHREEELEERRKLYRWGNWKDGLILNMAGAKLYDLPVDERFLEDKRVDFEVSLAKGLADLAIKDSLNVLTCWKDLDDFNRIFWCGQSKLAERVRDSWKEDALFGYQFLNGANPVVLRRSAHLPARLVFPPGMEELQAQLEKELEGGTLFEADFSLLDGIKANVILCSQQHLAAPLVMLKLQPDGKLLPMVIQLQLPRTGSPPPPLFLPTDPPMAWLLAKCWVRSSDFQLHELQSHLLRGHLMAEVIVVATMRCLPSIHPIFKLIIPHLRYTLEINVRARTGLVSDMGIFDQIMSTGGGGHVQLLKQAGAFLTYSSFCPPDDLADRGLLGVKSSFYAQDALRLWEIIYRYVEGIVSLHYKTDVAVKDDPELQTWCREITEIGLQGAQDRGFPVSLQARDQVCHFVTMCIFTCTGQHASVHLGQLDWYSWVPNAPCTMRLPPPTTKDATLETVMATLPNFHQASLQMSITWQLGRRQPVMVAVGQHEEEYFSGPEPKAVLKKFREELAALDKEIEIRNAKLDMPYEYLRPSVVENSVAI

The experiment has as its target Polyunsaturated fatty acid lipoxygenase ALOX15 (Homo sapiens) (UniProt P16050). The experiment can be described thus: qHTS Assay for Inhibitors of 15-hLO (15-human lipoxygenase). Further: nearly all actives have a fitted effect of over 55% in size. The following applies: purified 15hLO-1, xylenol orange hydroperoxide absorbance; series mostly up to 57.1 µM. The source says:
Assay Overview: NIH Molecular Libraries Screening Centers Network [MLSCN] NIH Chemical Genomics Center [NCGC] MLSCN Grant: MH081283-01A1 PI Name: Holman, T.R., University of California, Santa Cruz Human lipoxygenase 15hLO-1 is a member of the closely related lipoxygenase family of enzymes which catalyze the site-specific oxidation of arachidonic acid to various hormone precursor molecules and as such is a candidate for drug development in a variety of disease areas, such as cancer and inflammation. Inhibition of 15hLO-1 activity was screened by utilizing arachidonic acid as a substrate. The extent of hydroperoxide product formation was measured by a secondary chromogenic reaction in which xylenol orange (XO, Sigma-Aldrich, cat. number 39,818-7) reacts with the ferric ions produced from the reaction between the hydroperoxide and ferrous ions. The Fe(III)-XO complex is characterized with red-shifted absorbance at 560 nm. A purified preparation of human 15hLO-1 was supplied by Professor Ted Holman, University of California, Santa Cruz.
Assay Protocol: Buffer: 25 mM Hepes pH 7.5, 0.01% Triton X-100. Reagents/Controls: Buffer in columns 3 and 4 as negative control (no enzyme). Substrate solution: 50 uM arachidonic acid (Sigma-Aldrich, St. Louis, MO) final concentration dispensed throughout the plate. Enzyme: 40 nM 15hLO-1 final concentration in columns 1, 2, 5-48. Column 1 is neutral (100% activity). Column 2 contained pin-transferred titration of NDGA (nordihidroguaiaretic acid, Sigma-Aldrich, N 5023, top concentration 10 mM in DMSO, then 1:2 dilution in duplicate). (Dilution factor: 23 nL into 4 uL.) Chromogenic detection reagent (divalent iron/xylenol orange, Fe-XO): 200 uM xylenol orange plus 300 uM ferrous ammonium sulfate prepared freshly in 50 mM sulfuric acid. Assay Steps: Three uL of enzyme were dispensed to 1536-well Greiner black clear bottom plates. Compounds and controls (23 nL) were transferred via Kalypsys PinTool. The plates were incubated for 15 min at room temperature, and then 1 uL of substrate solution was added to start the reaction. After room temperature incubation for 6 minutes, 4 uL of Fe-XO solution was added to each well followed by a short spin (1000 rpm, 15 sec) and the plates were then incubated for 30 min. The absorbance at 405 and 573 nm were measured using ViewLux (Perkin-Elmer) High-throughput CCD imager and absorbance protocol settings. The 573-to-405 absorbance ratio was used to compute reaction progress.
In general terms: qHTS replaces the single test concentration by a dilution series.
Take `CO[C@H]1COC(=O)[C@@H](OCc2ccccc2)/C=C\[C@H](C)[C@@H](OC)COC(=O)[C@H](OCc2ccccc2)/C=C\[C@@H]1C`: the activity change, negative = inhibition is -2.96% [at 11.4 µM] (inactive).

`Cc1ccc(C2CC(c3cccc(C)c3)n3nc(N)nc3N2)cc1` (stereo unspecified): the activity change, negative = inhibition entry was “inactive”.

`C=CC(=O)c1ccc2ccccc2c1`: the Potency is 12.6 µM (active).

In the case of `N#CC(C(=O)c1ccc(S(=O)(=O)N2CCCCCC2)cc1)c1nc2ccccc2[nH]1` (stereo unspecified), the activity change, negative = inhibition result is “inactive”.

In the case of `CSc1sc(C)cc1C1C(C#N)=C(N)N(c2cccnc2)C2=C1C(=O)CCC2` (stereo unspecified), the Potency was 15.8 µM (active).

With `CC(C)CCNc1nc(N2CCCC2)c2c(c1C#N)CCN(C)C2`, the activity change, negative = inhibition entry was “inactive”.

`Cc1ccc(C(C(=O)NC2CCCCC2)N(C(=O)c2csnn2)C2CC2)o1` (stereo unspecified): the activity change, negative = inhibition entry is “inactive”.

For `COc1cc(OC)c2c(c1Cl)OC1(C2=O)C(O)=CC(=O)CC1C` (stereo unspecified), the activity change, negative = inhibition result was “inactive”.

Consider `CC(C)(O)CCC(O)[C@@](C)(O)C1CC[C@]2(O)C3=CC(=O)C4CC(O)C(O)C[C@]4(C)C3CC[C@]12C` (stereo partly specified), for which the activity change, negative = inhibition entry was “inactive”.

Turning to `CCC(=O)Nc1sc(C(=O)N2CCCCC2)c(C)c1C#N`, the activity change, negative = inhibition result is “inactive”.

For the molecule `O=C(O)C(O)[C@@](O)(Cc1ccc(O)cc1)C(=O)O` (stereo partly specified), the activity change, negative = inhibition result is “inactive”.

`C=CCn1c(=O)c2ccccc2n2c(SCC(=O)N3CCCc4ccccc43)nnc12`: the activity change, negative = inhibition result was “inactive”.

With `COC(=O)NC(c1ccccc1)[C@]1(C(C)=O)CCCC1=O` (stereo partly specified), the activity change, negative = inhibition is 9.57% [at 11.4 µM] (inactive).

Turning to `COc1ccc(OC)c(Nc2nc(-c3ccc(O)c(O)c3)cs2)c1`, the Potency is 0.126 µM (active).

Regarding `O=C(OCc1cc2ccccc2[nH]c1=O)c1cccnc1`, the activity change, negative = inhibition result is “inactive”.

As to `CCOc1ccc2[nH]c(=O)c(CN(Cc3nnnn3CCc3ccccc3)CC3CCCO3)cc2c1` (stereo unspecified), the activity change, negative = inhibition entry was “inactive”.

Regarding `CC1(C)OC2CC(=O)OC[C@@]23C1CC(=O)[C@]1(C)C3CC[C@@]2(C)C(c3ccoc3)OC(=O)C3O[C@@]321` (stereo partly specified), the activity change, negative = inhibition entry was “inactive”.

For the molecule `CC(C)CN1CCc2nc(-c3ccccc3)c3c(c2C1)COC(C)C3` (stereo unspecified), the activity change, negative = inhibition was -12.9% [at 11.4 µM] (inactive).

`CCn1c(SCC(=O)Nc2nc3ccc(OC)cc3s2)nnc1-c1ccoc1C`: the activity change, negative = inhibition result is “inactive”.

In the case of `COCCCNC(=O)CSc1nc2ccc(N3CCOCC3)cc2c(=O)n1CCc1ccccc1`, the activity change, negative = inhibition result was “inactive”.

As for `CCCNC(=O)OC[C@@H]1O[C@H](c2ccccc2)C=C[C@@H]1Oc1ccc(OC)cc1`, the activity change, negative = inhibition is 6.55% [at 11.4 µM] (inactive).

Consider `CC(CCC(=O)O)C1CCC2C3C(O)C[C@@H]4CC(O)CC[C@@]4(C)C3CC[C@@]12C` (stereo partly specified), for which the activity change, negative = inhibition entry is “inactive”.

In the case of `COc1ccc(-c2nnc(SC(=O)N3c4ccccc4Sc4ccccc43)o2)cc1`, the Potency is 3.16 µM (active).

Take `CO/N=C\[C@@H](C)[C@H](OCc1ccccc1)C(C)C`: the activity change, negative = inhibition was 6.43% [at 11.4 µM] (inactive).

Take `COC1C[C@@H](O[C@@H]2C(C)C(=O)OC(C)C(C)C(O)C(C)C(=O)[C@@]3(CO3)CC(C)C(OC3OC(C)CC(N(C)C)C3O)C2C)OC(C)[C@@H]1O` (stereo partly specified): the activity change, negative = inhibition result is “inactive”.

Regarding `CC/C=C/C/C=C/C/C=C/CCCCCCCC(=O)OCC`, the Potency is 2.51 µM (active).

With `Cn1c(COc2ccc(Cl)cc2)nc2ccccc2c1=O`, the Potency was 25.1 µM (active).

With `CC1(C)C=CC(=O)[C@]2(C)C1CC(=O)[C@]1(C)C2CC[C@@]2(C)C(c3ccoc3)OC(=O)C3OC321` (stereo partly specified), the activity change, negative = inhibition entry is “inactive”.

Take `Cc1nnc(SCC(=O)N2CCc3ccccc32)n1-c1ccccc1`: the activity change, negative = inhibition entry was “inactive”.

For `Cc1cc(C)c2nc(N3CCCC3)c(C#N)cc2c1`, the Potency is 2 µM (active).

Take `COc1ccc(C(=O)n2nc(-c3ccc(C)cc3)nc2N)cc1OC`: the activity change, negative = inhibition result is “inactive”.

As for `N#Cc1ccccc1-n1c(N)c(C(=O)N2CCCC2)sc1=S`, the Potency was 20 µM (active).

In the case of `C=C[C@](C)(O)CCC1C(=C)CCC2[C@@](C)(CO)CCC[C@@]12C` (stereo partly specified), the activity change, negative = inhibition result is “inactive”.

Regarding `CCOCCCN1C(=O)CN(C2CCCCC2)C(=O)C1c1ccc(OCC)c(OC)c1` (stereo unspecified), the activity change, negative = inhibition entry was “inactive”.

Turning to `CCn1c(SCC(=O)NCC2CCCO2)nc2cc(S(=O)(=O)N3CCCCC3)ccc21` (stereo unspecified), the activity change, negative = inhibition entry is “inactive”.

Consider `C/C=C(/C)C(=O)OC1Cc2c(ccc3ccc(=O)oc23)OC1(C)C` (stereo unspecified), for which the activity change, negative = inhibition entry is “inactive”.

On to `COCCCn1c(CCC(=O)O)ccc1-c1ccc(F)cc1`, for which the Potency is 15.8 µM (active).

As for `CN1CC(=O)N=C1N`, the activity change, negative = inhibition result is “inactive”.

For the molecule `COCC(=O)N1CCC2(CCCN(c3ccccc3)C2)CC1`, the activity change, negative = inhibition entry is “inactive”.

Turning to `C=CCn1c(CSc2nc3ccccc3s2)nnc1SCC(=O)NCc1ccco1`, the activity change, negative = inhibition result was “inactive”.

As to `COc1c(C)cccc1C(=O)Nc1cc(Cl)ccc1N1CCOCC1`, the activity change, negative = inhibition result was “inactive”.

As for `c1ccc(CSc2nnc(-c3ccco3)n2Cc2ccccc2)cc1`, the activity change, negative = inhibition entry was “inactive”.

As for `COc1ccc(-c2n[nH]c(C)c2-c2ccc(OC)c(OC)c2)c(O)c1`, the activity change, negative = inhibition result was “inactive”.

`CCCCCCCCCc1ccc(OCCOCCOCCOCCOCCOCCOCCOCCOCCO)cc1`: the activity change, negative = inhibition result was “inactive”.

Take `CCCCOCCCNC(=O)c1ccccc1OCC`: the activity change, negative = inhibition is 2.13% [at 11.4 µM] (inactive).

Consider `O=C(NCc1ccccn1)c1cc2ccccc2oc1=O`, for which the activity change, negative = inhibition result was “inactive”.

Take `CCOC(=O)[C@]1(C(/C=C/c2ccco2)NC(=O)OC)CCCC1=O` (stereo partly specified): the activity change, negative = inhibition was 5.21% [at 11.4 µM] (inactive).

As to `CC(C)OC(=O)C(C#N)c1nc2ccccc2nc1N1CCN(Cc2ccccc2)CC1` (stereo unspecified), the activity change, negative = inhibition entry is “inactive”.

For `O=c1cc(-c2ccc(O)c(O)c2)oc2cccc(O)c12`, the Potency was 0.398 µM (active).

Consider `CCOC(=O)CSC1=C(C#N)C(c2sccc2C)CC(=O)N1` (stereo unspecified), for which the activity change, negative = inhibition entry is “inactive”.

For the molecule `COc1ccc(COC(=O)N/N=C2/C[C@@H](O)[C@@H](O)[C@@H]3[C@@H]4C(=O)N([C@@H](C)c5ccccc5)C(=O)[C@H]4CC[C@@H]23)cc1`, the activity change, negative = inhibition was 7.99% [at 11.4 µM] (inactive).

As to `CC1(C)SC2C(NC(=O)COc3ccccc3)C(=O)N2C1C(=O)O` (stereo unspecified), the activity change, negative = inhibition entry is “inactive”.

As for `CN1CCCC1CCO[C@@](C)(c1ccccc1)c1ccc(Cl)cc1` (stereo partly specified), the activity change, negative = inhibition entry is “inactive”.

Take `Cn1c(=O)n2n(c1=O)[C@H]1[C@H](O)[C@H]3O[C@H]3C(=O)[C@H]1CC2`: the activity change, negative = inhibition is -1.89% [at 11.4 µM] (inactive).

`CC(C)C(N)C(=O)OCCOCn1cnc2c(=O)[nH]c(N)nc21` (stereo unspecified): the activity change, negative = inhibition result is “inactive”.

As for `CC1CCc2c(sc3c2C2=NS(=O)(=O)CCN2C=N3)C1` (stereo unspecified), the activity change, negative = inhibition result was “inactive”.

In the case of `Cc1ccnc(-n2sc3ccccc3c2=O)n1`, the Potency is 20 µM (active).

As for `COc1ccccc1OCCNCC(O)COc1cccc2[nH]c3ccccc3c12` (stereo unspecified), the activity change, negative = inhibition result is “inactive”.

With `Nc1cc(=O)nc(SCc2ccccc2)n1Cc1ccco1`, the activity change, negative = inhibition result is “inactive”.

With `CC(C)[C@@H](OCc1ccccc1)[C@H](C)/C=N\OC[C@@H](C)[C@H](OCc1ccccc1)C(C)C`, the activity change, negative = inhibition was -0.92% [at 11.4 µM] (inactive).

On to `O=C(Oc1cc(OC(=O)c2ccccc2)c2c(c1)OC(c1ccc(OC(=O)c3ccccc3)c(OC(=O)c3ccccc3)c1)[C@@H](OC(=O)c1ccccc1)C2)c1ccccc1` (stereo partly specified), for which the activity change, negative = inhibition entry was “inactive”.

These data come from PubChem BioAssay AID887 (National Center for Advancing Translational Sciences (NCATS), 2007).
